Experiment [1] can be described thus: inhibitors of TNFa-induced NFkB p65 translocation, primary screen, imaging, HUVEC, MLSMR starter and 10KST1 sets (AID 438;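 active = inhibition above 20% together with a positive visual image hit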;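 note: compound added about 3h40 before a 20 min TNFalpha stimulation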;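 for inhibition: signal is the nuclear over cytoplasmic p65 intensity ratio per well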). As to conditions: HUVEC TNFa-induced p65 nuclear translocation; cell count: measured here: nuclei count (cytotoxicity indicator), at 2.08 µM; inhibition: at 2 µM, stronger effect = higher value, 0% TNFa-plus-vehicle, 100% no-TNFa wells.
The nature of experiment [2]: inhibitors of mutant huntingtin aggregation, primary screen, imaging, exon1htt(103Q)mCFP cells, high-content imaging (AID 483;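 active = visual image review flags a hit and inhibition of aggregation exceeds 20%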;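 note: compound exposure lasted 3 days before fixation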;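 for nuclei count: percent of the per-plate median nuclei count of sample wells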). As to conditions: exon1htt(103Q)mCFP cell line, aggregate imaging, at 2 µM; inhibition of aggregation: stronger effect = higher value; nuclei count: measured here: cell count, toxicity.
The nature of experiment [3]: inhibitors of E-selectin induction by TNFa, primary screen, imaging, HUVEC, immunofluorescence, MLSMR starter and 10KST1 sets (AID 487;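 active = visually confirmed hit in the image check and inhibition above 20%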;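 for inhibition: signal is fraction of cell area covered by stained E-selectin grains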;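 for nuclei count: 100% = median nuclei count of all wells on the same plate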). The conditions noted are these: HUVEC TNFalpha-induced E-selectin immunofluorescence imaging, at 2 µM; inhibition: stronger effect = higher value; nuclei count: measured here: cell number, toxicity.
Experiment [4] concerns the target Voltage-gated potassium channel subunit beta-2 (Rattus norvegicus) (UniProt P62483). The experiment is described as follows: KvBeta enzyme negative modulators, primary screen, biochemical, NADPH fluorescence (AID 622;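 active = fluorescence slope higher than the sample average by over 3 SD, cut at about -0.22 in these data, passing the limit was not always enough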;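 note: slope of raw intensity against log time taken from 70 to 1610 s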). As to conditions: recombinant KvBeta, 4-cyanobenzaldehyde reduction, at 10 µM, stronger effect = higher value.
Experiment [5] shares this target. The experiment is described as follows: KvBeta positive modulators, primary screen, biochemical, NADPH fluorescence (AID 623;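 active = NADPH fluorescence slope more negative than the mean of all samples by about 3 SD, 99.7% confidence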;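 note: fluorescence intensity change per second fitted from 20 to 320 s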). As to conditions: Recombinant KvBeta, NADPH fluorescence decrease slope, 10 min; at 10 µM; stronger effect = lower value.
The target of experiment [6] is Alpha-2C adrenergic receptor (Homo sapiens) (UniProt P18825). The experiment is described as follows: modulators of alpha2C/GIRK thallium flux, primary screen, cell-based, HEK293 alpha2C/GIRK1/2 (AID 624;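 active = fluorescence slope after compound addition differing from the mean of all screened samples at 99.7% confidence, in either direction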;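 note: slope of fluorescence ratio to pre-addition baseline per second over 15 to 24 s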). The conditions noted are these: thallium flux BTC fluorescence, at 10 µM, actives lie on both sides.
A short description of experiment [7]: inhibitors of Sendai virus-induced IRF3 signaling, primary screen, TLR/RLR signaling modifier project, cell-based, Sendai virus stimulus, luciferase, 10K MLSCN set (AID 602276;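 active = inhibition at or above 50% at 10 µM; inactive = inhibition below 50%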;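 note: firefly luciferase from ISG56 promoter only with Renilla not read in this screen; 0% = Sendai virus plus DMSO and 100% = medium plus DMSO without virus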). As to conditions: HEK293 RL24 IRF3 luciferase reporter, at 10 µM, stronger effect = higher value.
The nature of experiment [8]: inhibitors of poly I:C-induced TLR3 signaling, primary screen, cell-based, poly I:C stimulus, luciferase, 10K MLSCN set (AID 602277). As to conditions: HEK293-TLR3 RL24 IRF3 luciferase reporter, at 10 µM, stronger effect = higher value.

Activity calls are given as the source filed them.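 Rule for the calls, unless noted: active = inhibition of the reporter signal at or above 50%; inactive = inhibition below 50%.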

The record followed here is PubChem BioAssay.

Voltage-gated potassium channel subunit beta-2 (Rattus norvegicus), sequence (P62483 whole entry, looked up): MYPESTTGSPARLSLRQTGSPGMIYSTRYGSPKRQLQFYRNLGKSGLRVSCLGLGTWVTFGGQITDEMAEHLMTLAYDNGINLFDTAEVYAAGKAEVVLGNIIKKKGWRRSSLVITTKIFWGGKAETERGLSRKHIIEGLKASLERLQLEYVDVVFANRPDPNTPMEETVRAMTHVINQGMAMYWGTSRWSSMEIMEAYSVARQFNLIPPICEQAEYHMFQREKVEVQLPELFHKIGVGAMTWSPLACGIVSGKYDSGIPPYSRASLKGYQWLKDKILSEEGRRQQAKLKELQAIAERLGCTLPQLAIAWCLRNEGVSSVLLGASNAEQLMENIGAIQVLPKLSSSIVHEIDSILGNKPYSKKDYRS
Alpha-2C adrenergic receptor (Homo sapiens), sequence (P18825 whole entry, looked up): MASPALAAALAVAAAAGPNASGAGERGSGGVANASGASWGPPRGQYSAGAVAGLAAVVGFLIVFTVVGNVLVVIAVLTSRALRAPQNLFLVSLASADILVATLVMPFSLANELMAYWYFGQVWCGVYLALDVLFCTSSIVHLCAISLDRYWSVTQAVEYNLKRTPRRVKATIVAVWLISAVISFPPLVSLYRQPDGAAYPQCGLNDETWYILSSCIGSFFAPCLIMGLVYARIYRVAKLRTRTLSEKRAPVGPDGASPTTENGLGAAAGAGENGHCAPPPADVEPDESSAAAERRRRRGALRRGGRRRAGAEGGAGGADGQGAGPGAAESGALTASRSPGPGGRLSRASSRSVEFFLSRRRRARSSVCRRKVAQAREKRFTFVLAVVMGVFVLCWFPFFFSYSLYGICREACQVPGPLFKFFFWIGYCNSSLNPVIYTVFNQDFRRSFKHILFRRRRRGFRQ

A word on the inhibition: it is the drop in the measured response relative to a control, in per cent. Consider `CCNc1ccc2c(Cl)cc(=O)oc2c1`, for which the cell count in experiment [1] was 356. In addition, the inhibition in experiment [1] was -2.5% (inactive); in experiment [3] it was -6.6% (inactive); in experiment [7] it was 4.11% (inactive); in experiment [8], -1.88% (inactive). In addition, the inhibition of aggregation in experiment [2] was 25.1% (inactive). For the same molecule, the nuclei count in experiment [2] amounted to 72.6%; in experiment [3], 98.3%. Also, the fluorescence slope in experiment [4] is -0.255 (inactive). Also, the NADPH fluorescence slope in experiment [5] is -3e-05 (inactive). Also, in experiment [6], the slope was 0.00496 (inactive).
For `CC(=O)c1cccc(NC(=O)CCNS(=O)(=O)c2cccc3nsnc23)c1`, the cell count in experiment [1] was 439. In addition, the inhibition in experiment [1] is -3.5% (inactive); in experiment [3], -46.7% (inactive); in experiment [7], 11.2% (inactive); in experiment [8], 17.2% (inactive). The inhibition of aggregation in experiment [2] was -17.6% (inactive). The figures for the nuclei count in experiment [2] and in experiment [3] were 104% and 107%, respectively. Further, the fluorescence slope in experiment [4] is -0.539 (inactive). In addition, the NADPH fluorescence slope in experiment [5] is -3e-05 (inactive). For the same molecule, in experiment [6], the slope is 0.00543 (inactive).
As to `Cc1ccc(N(Cc2ccco2)C(=O)c2cccc(S(=O)(=O)N(C)C)c2)cc1`, in experiment [1], the cell count came out at 357. For the same molecule, the inhibition in experiment [1] was 2.1% (inactive); in experiment [3], 66% (inactive); in experiment [7], 0.154% (inactive); in experiment [8] it was 14.9% (inactive). Besides, the inhibition of aggregation in experiment [2] was 25.6% (inactive). The nuclei count in experiment [2] came to 103%; in experiment [3], 97.5%. Besides, the fluorescence slope in experiment [4] was -0.393 (inactive). Besides, in experiment [5], the NADPH fluorescence slope is -4.3e-06 (inactive). The slope in experiment [6] is 0.0037 (inactive).
As for `CCC(=O)Nc1cc(C)c(NC(=O)C23CC4CC(CC(C4)C2)C3)cn1`, in experiment [1], the cell count stood at 391. Also, the inhibition in experiment [1] is 5.2% (inactive); in experiment [3], -11.3% (inactive); in experiment [7], 1.14% (inactive); in experiment [8], 18.1% (inactive). Moreover, the inhibition of aggregation in experiment [2] was 1% (inactive). In addition, the nuclei count was found to be 98.8% in experiment [2] and 102% in experiment [3]. Also, the fluorescence slope in experiment [4] is -0.479 (inactive). Also, the NADPH fluorescence slope in experiment [5] was -3.3e-05 (inactive). Further, the slope in experiment [6] was 0.00598 (inactive).
Consider `COCCCNC(=O)c1ccc(CS(=O)(=O)c2ccc(OC)cc2)o1`, for which, in experiment [1], the cell count is 696. Besides, the inhibition in experiment [1] is -8.1% (inactive); in experiment [3] it was -54.8% (inactive); in experiment [7], 7.18% (inactive); in experiment [8] it was 13.8% (inactive). Also, in experiment [2], the inhibition of aggregation is 5.6% (inactive). In addition, the nuclei count worked out at 101% in experiment [2] and 115% in experiment [3]. Further, the fluorescence slope in experiment [4] was -0.519 (inactive). In experiment [5], the NADPH fluorescence slope is -5.8e-05 (inactive). Further, in experiment [6], the slope is 0.00615 (inactive).
Regarding `CCn1c(CCNC(=O)c2cccs2)nnc1SCC(=O)c1ccc(OC)cc1`, in experiment [1], the cell count was 263. Further, the inhibition in experiment [1] was 0.8% (inactive); in experiment [3] it was -94.1% (inactive); in experiment [7], -4.44% (inactive); in experiment [8], -7.83% (inactive). The inhibition of aggregation in experiment [2] was -4.7% (inactive). Besides, the nuclei count was found to be 99.7% in experiment [2] and 115% in experiment [3]. Also, the fluorescence slope in experiment [4] is -0.398 (inactive). Besides, in experiment [5], the NADPH fluorescence slope is 2.4e-05 (inactive). Further, the slope in experiment [6] is 0.00289 (inactive).
Take `Cc1ccc2c(c1)-c1c(cnn1CC(=O)NC(C)CCc1ccco1)CO2` (centres undefined): in experiment [1], the cell count is 799. Further, the inhibition is 4.6% (inactive) in experiment [1], -62.3% (inactive) in experiment [3], 11.5% (inactive) in experiment [7] and 29.3% (inactive) in experiment [8]. Further, the inhibition of aggregation in experiment [2] was -8% (inactive). Also, the nuclei count in experiment [2] was 119%; in experiment [3], 125%. The fluorescence slope in experiment [4] was -0.577 (inactive). For the same molecule, the NADPH fluorescence slope in experiment [5] was -2e-05 (inactive). Also, the slope in experiment [6] was 0.00658 (inactive).
With `CC(=O)n1nc(-c2ccco2)nc1SCc1ccccc1`, in experiment [1], the cell count stood at 573. Also, the inhibition in experiment [1] was 2.8% (inactive); in experiment [3] it was -122% (inactive); in experiment [7], -22.5% (inactive); in experiment [8], -108% (inactive). In experiment [2], the inhibition of aggregation was 25.1% (inactive). The nuclei count in experiment [2] came to 100%; in experiment [3], 94.1%. In addition, in experiment [4], the fluorescence slope is -0.599 (inactive). Besides, in experiment [5], the NADPH fluorescence slope is 1.3e-05 (inactive). The slope in experiment [6] was 0.00839 (inactive).
As to `CC(=O)Nc1ccc(NS(=O)(=O)c2ccc(Cl)c(C(=O)O)c2)cc1`, in experiment [1], the cell count is 688. For the same molecule, the inhibition is -3.9% (inactive) in experiment [1], -37.3% (inactive) in experiment [3], -2.13% (inactive) in experiment [7] and 20.4% (inactive) in experiment [8]. Further, the inhibition of aggregation in experiment [2] was 11.4% (inactive). Also, the results for the nuclei count in experiment [2] and in experiment [3] were 124% and 128%, respectively. Moreover, in experiment [4], the fluorescence slope was -0.42 (inactive). Further, the NADPH fluorescence slope in experiment [5] is -3.1e-05 (inactive). Besides, the slope in experiment [6] is 0.00403 (inactive).
Regarding `CCOc1ccc2oc(-c3ccccc3)c(C(=O)N3CCN(CCO)CC3)c2c1`, the cell count in experiment [1] was 649. In addition, the inhibition in experiment [1] was -14.6% (inactive); in experiment [3], -37.2% (inactive); in experiment [7], 15.9% (inactive); in experiment [8], 34% (inactive). Also, the inhibition of aggregation in experiment [2] is 2.8% (inactive). Also, the nuclei count in experiment [2] was 89.6%; in experiment [3], 112%. The fluorescence slope in experiment [4] is -0.584 (inactive). In experiment [5], the NADPH fluorescence slope was 1.9e-05 (inactive). Moreover, the slope in experiment [6] is 0.00775 (inactive).
Regarding `O=C(Nc1ccc2c(c1)C(=O)N(C1CCCCC1)C2=O)C1CCCO1` (centres undefined), the cell count in experiment [1] came out at 269. Further, the inhibition in experiment [1] is -11.7% (inactive); in experiment [3], 47.7% (inactive); in experiment [7] it was -7.34% (inactive); in experiment [8] it was -20.5% (inactive). Moreover, the inhibition of aggregation in experiment [2] is 9% (inactive). Besides, the results for the nuclei count in experiment [2] and in experiment [3] were 71.5% and 43.2%, respectively. The fluorescence slope in experiment [4] is -0.0454 (active). Moreover, the NADPH fluorescence slope in experiment [5] was 6.1e-06 (inactive). For the same molecule, in experiment [6], the slope was 0.00452 (inactive).
Regarding `COCCn1nnnc1C(c1ccc(OC)cc1)N1CCN(c2ccccc2F)CC1` (centres undefined), the cell count in experiment [1] amounted to 476. Also, the inhibition in experiment [1] is -1.9% (inactive); in experiment [3], -30.1% (inactive); in experiment [7], 14.5% (inactive); in experiment [8], 22.9% (inactive). The inhibition of aggregation in experiment [2] was -4.8% (inactive). Besides, the nuclei count was 131% in experiment [2] and 104% in experiment [3]. For the same molecule, in experiment [4], the fluorescence slope was -0.585 (inactive). Also, the NADPH fluorescence slope in experiment [5] is -9.6e-06 (inactive). Moreover, the slope in experiment [6] was 0.00546 (inactive).
Take `O=C(NCCc1ccccc1)C1CCCN(S(=O)(=O)c2cccs2)C1` (centres undefined): in experiment [1], the cell count was found to be 901. Moreover, the inhibition was 6.9% (inactive) in experiment [1], -27.2% (inactive) in experiment [3], 10.2% (inactive) in experiment [7] and 23.9% (inactive) in experiment [8]. Also, the inhibition of aggregation in experiment [2] is -17.3% (inactive). Moreover, the nuclei count in experiment [2] is 111%; in experiment [3] it was 115%. For the same molecule, the fluorescence slope in experiment [4] is -0.571 (inactive). The NADPH fluorescence slope in experiment [5] is -2.3e-05 (inactive). Besides, the slope in experiment [6] is 0.00585 (inactive).
Consider `CCOC(=O)c1oc2c(CN3CCN(C)CC3)c(O)ccc2c(=O)c1-c1ccccc1OC`, for which, in experiment [1], the cell count came to 463. The inhibition in experiment [1] is 2.1% (inactive); in experiment [3] it was -59% (inactive); in experiment [7], 9.7% (inactive); in experiment [8], 20.2% (inactive). Moreover, the inhibition of aggregation in experiment [2] is -44.9% (inactive). Also, the nuclei count in experiment [2] stood at 86.2%; in experiment [3] it was 103%. The fluorescence slope in experiment [4] was -0.61 (inactive). The NADPH fluorescence slope in experiment [5] was 8.1e-06 (inactive). In experiment [6], the slope was 0.00673 (inactive).
